AI-2 QS mod – Vibrio harveyi AI-2 quorum sensing modulators, primary screen, JMH597 strain, luminescence/OD600 ratio. hit rate 0.4% among 300,000. AID 2094, 2009. Vibrio harveyi JMH597 AI-2 luminescence/OD600 ratio, 9 h; active compounds read low; strain lacks LuxN and CqsS sensors; 0 = neutral-control median. activity change, % at 7.5 µM; in the data active = activity change below about -75%, passing the limit was not always enough;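 note: luminescence divided by OD600 gain over 9 h not by final OD600 alone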
SUMO Mot1 rescue – yeast Mot1-301 growth rescue at high temperature, primary screen, SUMOylation pathway inhibitor project, S. cerevisiae, ATP luminescence, 38.5C. growth rescue, % at 18.8 µM. S. cerevisiae Mot1-301 growth rescue; percent above DMSO median, 100 means doubled. hit rate 1% among 320,000;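 active = every valid replicate shows activation above 250% relative to neutral control wells; inactive = the rest, any valid replicate at or below 250%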;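 note: OY570 slx delta 5 strain wells were the positive control but not used for scaling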
Cardio protect – cardioprotection against H2O2-induced cell death, primary screen, uHTS, H9c2 cells, ATPLite luminescence. H9c2 cardiomyocytes, H2O2 injury protection, 2 h. protection from H2O2 cell death, % at 20 µM. hit rate 0.63% among 360,000. AID 588492, 2011;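 active = compounds giving at least 50% protection of heart cells from peroxide-induced death in the single-dose screen, raw or plate-pattern-corrected value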;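 note: 0% = DMSO wells with peroxide and 100% = DMSO wells without peroxide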
NR3A LBD binder – binders of NR3A ligand-binding domain, primary screen, biophysical, differential scanning fluorimetry, uHTS | Tm shift relative to glycine control, % at 25 µM | Glutamate receptor ionotropic, NMDA 3A (GRIN3A) ligand-binding domain | NR3A LBD differential scanning fluorimetry, Tm shift; 0% = protein alone, 100% = glycine-bound protein | hit rate 2.5% among 340,000;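 active = melting temperature shift of at least 10% of the positive control shift, at one fixed dose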
AHR activator – AHR activators, primary screen, cell-based, luminescence, luciferase reporter, human | Aryl hydrocarbon receptor (Homo sapiens), P35869 | hit rate 2.5% among 320,000 | AHR-responsive luciferase reporter cells | AID 2796, 2010 | activation, % at 5 µM; in the data active = activation above about 47%;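 note: 0% = vehicle wells and 100% = reference agonist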
NTR1 ag – agonists of human NTR1, primary screen, imaging, U2OS cells, beta-arrestin-GFP, high content; Neurotensin receptor type 1 (Homo sapiens), P30989; NTR1-U2OS beta-arrestin-GFP spot imaging, agonist mode; activation, % at 20 µM; hit rate 0.17% among 330,000;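 active = activation at or above 40% of the spot to cytoplasm intensity ratio, with at least 20 cells analyzed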;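 note: 0% = DMSO without peptide and 100% = 100 nM NTR1 peptide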
Target sequence (P30989 whole entry, looked up): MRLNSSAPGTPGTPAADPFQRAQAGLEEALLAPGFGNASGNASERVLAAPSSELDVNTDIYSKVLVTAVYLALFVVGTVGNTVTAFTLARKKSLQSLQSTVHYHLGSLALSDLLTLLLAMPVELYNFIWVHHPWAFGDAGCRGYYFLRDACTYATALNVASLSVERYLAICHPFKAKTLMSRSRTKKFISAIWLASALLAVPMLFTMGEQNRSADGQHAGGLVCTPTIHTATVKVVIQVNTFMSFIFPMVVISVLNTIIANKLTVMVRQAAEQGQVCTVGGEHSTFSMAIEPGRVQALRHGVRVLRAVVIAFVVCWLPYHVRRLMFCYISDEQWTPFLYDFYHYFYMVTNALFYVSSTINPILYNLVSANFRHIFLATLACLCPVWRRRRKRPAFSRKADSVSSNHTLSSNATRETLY
* marks the source's active call; other numbers are inactive results; nt = no result given. A selection: hits, their analogues and other compounds. The true share with any hit is near 6.2%.

SMILES | AI-2 QS mod | SUMO Mot1 rescue | Cardio protect | NR3A LBD binder | AHR activator | NTR1 ag
Cc1ccc(C2=NN(C(=O)CN3CCN(C4CCS(=O)(=O)C4)CC3)C(c3ccco3)C2)cc1 (centres undefined) | nt | 30 | -4 | 1 | 0 | -1
Brc1csc(/C=N/Nc2nc3ccccc3s2)c1 | 9 | -39 | -18 | 22* | 100* | 24
COc1cc2[nH]c(=S)nc(NCc3ccc(Cl)cc3)c2cc1OC | 13 | -5 | -6 | 35* | 20 | 0
COc1ccc(-c2csc(NC(=O)CCN3C(=O)C4CC=CCC4C3=O)n2)cc1OC (centres undefined) | 12 | -1 | 27 | -2 | 12 | 2
Cc1ccc2[nH]c(=O)c(-c3noc(C(C)C)n3)cc2c1 | 28 | -6 | 9 | 0 | 55* | -1
Cc1ccc(C(=O)Cc2ccccc2)cc1 | nt | nt | -10 | 1 | nt | nt
CC(C)C(=O)NC(=S)Nc1ccccc1N1CCN(C(=O)c2ccc(Cl)cc2)CC1 | 9 | -13 | 52* | -1 | -2 | 7
COc1ccc(NC(=O)Nc2cccc3c2O[C@H](CN(C)S(=O)(=O)c2ccc(F)cc2)[C@@H](C)CN([C@H](C)CO)C3=O)cc1 | nt | -9 | 6 | -1 | 3 | 0
C[C@@H](NC(=O)/C(C#N)=C/c1ccc(O)c(O)c1)c1ccccc1 | nt | 8 | 62* | -9 | 1 | 0
C/C(=N/NC(=O)CNC(=O)c1cccnc1)c1ccc(Cl)c(Cl)c1 | 0 | -7 | 11 | 2 | 9 | 0
COc1cc2ccccc2cc1C(=O)Nc1ccccc1Cl | 21 | 3 | -17 | 8 | 53* | 15
Cc1c(C(=O)NCc2ccc3c(c2)OCO3)sc(=O)n1Cc1ccc(-c2ccccc2)cc1 | nt | nt | -5 | nt | nt | nt
Cc1cccnc1Nc1nc(-c2ccccn2)cs1 | 35 | nt | -1 | -7 | -6 | 6
Cc1ccccc1N=Cc1cccc(O)c1O | 7 | -6 | 58* | 3 | 1 | 9
Nc1ccn(C2OC(CCl)C(O)C2O)c(=O)n1 (centres undefined) | nt | nt | -1 | nt | nt | nt
CC(=O)Nc1ccc(NC(=O)c2ccc(Cl)c(S(=O)(=O)N3CCc4ccccc43)c2)cc1 | nt | nt | -7 | 13* | nt | nt
COc1cccc(OC)c1/C=C/C(=O)NC1CCCCC1 | 22 | -30 | 11 | 1 | 0 | 0
C=C(C)[C@@H](O)COc1c2ccoc2cc2oc(=O)ccc12 | nt | 0 | 2 | 3 | 30 | 0
CCc1nc2ccc(C(=O)Nc3ccc4c(c3)OCC(=O)N4)cn2c1N(C)C(=O)C1CCCCC1 | nt | nt | 2 | nt | nt | nt
O=C(Nc1ccc(Cl)cc1)c1cc2c(cc1O)[nH]c1ccccc12 | 138 | 17 | -19 | 32* | 4 | 19
Cc1[nH]n(-c2ccccc2)c(=O)c1N=Nc1ccc(C(=O)O)cc1 | 46 | 3 | -6 | 4 | 16 | 0
Oc1ccc(/C=N/NC(=S)Nc2cccnc2)cc1O | -6 | -10 | 22 | -14 | 79* | 2
Cc1nn(-c2cccc(Cl)c2)c(Cl)c1/C=N/NC(=O)c1cccnc1 | 7 | -31 | 24 | -4 | 78* | 0
Cc1ccc(-n2ncc3c2CC(C)(C)CC3NC(=O)CCc2cccnc2)cc1 (centres undefined) | 33 | 24 | 1 | 1 | nt | 1
COc1cccc(COC(=O)c2cc(S(=O)(=O)N3CCCCC3)ccc2N2CCOCC2)c1OC | -3 | -8 | -3 | 19* | 1 | 2
CC(C)c1c(C(=O)N/N=C/c2ccc(C(F)(F)F)cc2)nnn1-c1nonc1N | -3 | 17 | -7 | 28* | 0 | 13
COc1cccc2c1C(=O)CC1C2CCC2CC(=O)CCC21C (centres undefined) | 6 | -3 | 3 | -4 | -2 | 0
Cc1ccc(CNC(=O)c2cc3c(=O)n(C)c4ccccc4c3n2C)cc1 | 25 | 15 | -34 | 0 | 4 | 6
O=C(O)C1C2C=CC3(CN(c4cccc(C(F)(F)F)c4)C(=O)C13)O2 (centres undefined) | 19 | 4 | 4 | 11* | 4 | 1
Cc1cccc(NC(=O)C(C)Oc2ccc(C)nc2[N+](=O)[O-])c1 (centres undefined) | nt | -7 | 3 | 3 | 6 | -1

Compound activity deposited in PubChem BioAssay by several laboratories.
